Source: PubChem BioAssay (Tox21)
Inconclusive results are not listed. Where a call stands in place of a potency, no number is given. Activity calls are given as the source filed them. Calls follow the shape of the dose curve; as a rule, active = well fitted inhibition curve with a large enough effect in the repeat runs; inconclusive = weak or mixed curves; inactive = no such curve, though single readings can be large or run the other way.

Molecular target: Cytochrome P450 2D6 (Homo sapiens) (UniProt P10635)
Sequence (P10635 whole entry, looked up): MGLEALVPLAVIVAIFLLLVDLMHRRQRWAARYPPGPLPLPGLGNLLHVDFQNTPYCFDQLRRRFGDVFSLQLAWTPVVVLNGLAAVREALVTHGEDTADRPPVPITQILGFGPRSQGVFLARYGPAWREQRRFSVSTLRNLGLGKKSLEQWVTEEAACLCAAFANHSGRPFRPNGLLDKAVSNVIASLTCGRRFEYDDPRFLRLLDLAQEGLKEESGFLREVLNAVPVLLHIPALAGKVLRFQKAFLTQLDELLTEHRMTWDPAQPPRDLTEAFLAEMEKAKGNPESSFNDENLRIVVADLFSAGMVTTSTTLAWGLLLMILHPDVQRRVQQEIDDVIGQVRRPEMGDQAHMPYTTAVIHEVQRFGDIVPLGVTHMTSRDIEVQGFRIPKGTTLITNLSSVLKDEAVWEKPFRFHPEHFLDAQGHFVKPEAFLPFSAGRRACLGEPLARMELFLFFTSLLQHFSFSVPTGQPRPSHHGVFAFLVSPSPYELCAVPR
Experiment: Cytochrome P450 Family 2 Subfamily D Member 6 (CYP2D6) small molecule antagonists: luciferase reporter qHTS assay (AID 1671196); also: nearly all actives have a fitted effect of over 50% in size
Settings: P450-Glo CYP2D6 enzyme assay, luciferin luminescence, 1 h; series mostly up to 115 µM
Summary of the method: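 Luminescence (RLU), read 20 min after detection reagent, indicated CYP2D6 conversion of proluciferin to luciferin during a 1 h NADPH-dependent reaction at room temperature.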
Potency is read from the fitted curve at half-maximal effect.

Structure (SMILES) | Potency
O=C(O)c1cccc(-c2noc(-c3ccccc3F)n2)c1 | 3.47 µM (active)
CN1CCCC(CC2c3ccccc3Sc3ccccc32)C1 (centres undefined) | 0.389 µM (active)
O=C(O)CCC(=O)C(=O)O | 71 µM (active)
O=C=Nc1ccc(Cl)c(Cl)c1 | inactive
O=[N+]([O-])c1ccc(O/N=C/c2cc(Br)c(O)c(Br)c2)c([N+](=O)[O-])c1 | inactive
CCCC(C(=O)OCCN(CC)CC)(c1ccccc1)c1ccccc1 | 0.275 µM (active)
C=C1C[C@@]23CC[C@H]4[C@@](C)(CCC[C@@]4(C)C(=O)O[C@@H]4O[C@H](CO)[C@@H](O)[C@H](O)[C@H]4O)[C@@H]2CC[C@]1(O[C@@H]1O[C@H](CO)[C@@H](O)[C@H](O[C@@H]2O[C@H](CO)[C@@H](O)[C@H](O)[C@H]2O)[C@H]1O[C@@H]1O[C@H](CO)[C@@H](O)[C@H](O)[C@H]1O)C3 | inactive
CC(C)Nc1cccnc1N1CCN(C(=O)c2cc3cc(NS(C)(=O)=O)ccc3[nH]2)CC1 | 5.49 µM (active)
CC(CC1c2ccccc2CCc2ccccc21)CN(C)C (centres undefined) | 0.977 µM (active)
COc1cc(C(=O)NCCCCCC(=O)O)cc(OC)c1OC | inactive
CC1=C(Br)C(=O)C(Br)=C/C1=C(/c1ccccc1S(=O)(=O)O)c1cc(Br)c(O)c(Br)c1C | 21.6 µM (active)
N#CCCN(CCO)CCO | inactive
CC(C)(C)C(=O)C(=O)O | inactive
CC1CC(C)C(=O)C1=O (centres undefined) | inactive
CC(=O)c1cc2ccccc2s1 | inactive
C/C=C/C=C/C=O | inactive
C=CCc1ccccc1OCC(O)CNC(C)C (centres undefined) | 5.49 µM (active)
O=C(/C=C/c1ccccc1)OCCc1ccccc1 | inactive
O=[N+]([O-])c1ccc(Nc2ccc(Nc3ccccc3)c(S(=O)(=O)O)c2)c([N+](=O)[O-])c1 | inactive
COC(=O)c1nc(Cl)c(Cl)nc1N | inactive

Structure (SMILES) | Potency
CCCCCC#CC(=O)OC | inactive
Oc1c(I)cc(I)c2cccnc12 | inactive
C[C@]1(Cn2ccnn2)[C@H](C(=O)O)N2C(=O)C[C@H]2S1(=O)=O | inactive
C=C(C)[C@@H]1CCC2=CCC[C@@H](C)[C@]2(C)C1 | inactive
CCC(OCCCOC)OC(C)=O (centres undefined) | inactive
CCOC(=O)c1ccc(C#Cc2ccc3c(c2)C(C)(C)CCS3)nc1 | inactive
O=C(Cn1ccnc1[N+](=O)[O-])NCCO | inactive
NC1[C@H]2CN(c3nc4c(cc3F)c(=O)c(C(=O)O)cn4-c3ccc(F)cc3F)C[C@@H]12 (some centres undefined) | inactive
C=COCC(C)C | inactive
NCCNCCO | 28.6 µM (active)
Oc1ccc(Cl)c2cccnc12 | inactive
C[C@@H](O)[C@H]1C(=O)N2C(C(=O)O)=C([C@H]3CCCO3)S[C@H]12 | inactive
COC(=O)C1=C(C)NC(C)=C(C(=O)O[C@@H]2CCCN(Cc3ccccc3)C2)[C@@H]1c1cccc([N+](=O)[O-])c1 | 15.5 µM (active)
C1COC1 | inactive
C[C@@H](O[C@H]1OCCN(Cc2n[nH]c(=O)[nH]2)[C@H]1c1ccc(F)cc1)c1cc(C(F)(F)F)cc(C(F)(F)F)c1 | 19.5 µM (active)
O=c1cc(-c2ccccc2)oc2ccc3ccccc3c12 | 5.64 µM (active)
CCOC(=O)c1ccc(O)c(O)c1 | inactive
O=C(O)C[C@H](NC(=O)OCc1ccccc1)C(=O)O | inactive
O=c1[nH]c2ccc(Cl)cc2o1 | inactive
